Bioassay records (PubChem)
12-LOX inh: Primary qHTS assay for inhibitors of human arachidonate 12S-lipoxygenase (ALOX12): Round 2; 580,000 compounds, 1.1% hits; purified 12hLO, xylenol orange hydroperoxide absorbance; Potency, µM (series often up to 108 µM), inactives show at the highest dose activity change, negative = inhibition, usual class: inhibitors; AID 1671190, 2021; Polyunsaturated fatty acid lipoxygenase ALOX12 (Homo sapiens), P18054; note: potency is the fitted concentration of half-maximal effect
Target sequence (P18054 whole entry, looked up): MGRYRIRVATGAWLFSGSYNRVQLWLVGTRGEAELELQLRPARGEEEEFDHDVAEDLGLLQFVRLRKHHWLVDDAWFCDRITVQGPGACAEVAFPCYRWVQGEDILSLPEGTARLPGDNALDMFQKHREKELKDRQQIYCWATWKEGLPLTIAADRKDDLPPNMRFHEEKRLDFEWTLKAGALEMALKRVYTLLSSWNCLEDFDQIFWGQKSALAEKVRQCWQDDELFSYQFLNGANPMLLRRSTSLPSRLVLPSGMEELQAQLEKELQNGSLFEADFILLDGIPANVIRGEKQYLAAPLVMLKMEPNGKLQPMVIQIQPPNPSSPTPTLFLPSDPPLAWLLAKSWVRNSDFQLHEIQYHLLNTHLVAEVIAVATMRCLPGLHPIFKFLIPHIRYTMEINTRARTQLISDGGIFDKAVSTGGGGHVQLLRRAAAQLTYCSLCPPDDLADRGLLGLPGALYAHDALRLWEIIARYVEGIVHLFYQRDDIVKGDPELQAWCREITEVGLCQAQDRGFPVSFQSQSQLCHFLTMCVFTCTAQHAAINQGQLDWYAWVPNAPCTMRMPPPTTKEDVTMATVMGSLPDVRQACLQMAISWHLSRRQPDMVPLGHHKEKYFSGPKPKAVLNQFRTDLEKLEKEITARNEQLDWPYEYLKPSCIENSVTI
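Purified human 12hLO (150 nM final) in 25 mM Hepes, 0.01% Triton X-100, pH 7.0 was preincubated 15 min at room temperature with compound. Then 40 uM arachidonic acid was added, 30 min. Hydroperoxide was read by Fe-XO absorbance ratio 573/405 nm.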
DT40 TDP1 no CPT: qHTS for Inhibitors of human tyrosyl-DNA phosphodiesterase 1 (TDP1): qHTS in cells in absence of CPT; DT40 Tdp1-/- hTDP1 cells, no CPT, ATP luminescence, 48 h; Potency, µM (series often up to 46.2 µM), inactives show top-dose activity change, negative = growth inhibition, actives largely listed as inhibitors; 420,000 compounds, 15% hits; note: potency is the fitted concentration of half-maximal effect; nearly all actives have a fitted effect of over 55% in size
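Chicken DT40 Tdp1-/- cells complemented with human TDP1, screened without camptothecin (DMSO vehicle only), 400 cells/well. Compounds pin-transferred, cells incubated at 37 °C for at least 48 hr. Growth read as ATP-dependent luminescence (CellTiter-Glo, 30 min at RT).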
IL-1B inflam inh: qHTS for Inhibitors of Inflammasome Signaling: IL-1-beta AlphaLISA Primary Screen; THP-1 LPS/ATP IL-1B secretion, AlphaLISA, 16 h; stronger effect = lower value; activity change, % at 57.5 µM; 360,000 compounds, 4.7% hits; in the data active = activity change below about -50%; inconclusive = mostly about -30% to -49%
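Secreted IL-1B measured by AlphaLISA bead assay after 16 h compound exposure of THP-1 cells; compounds (final up to 57.5 uM) added 1 h before LPS (250 ng/mL) and ATP (1.25 mM) stimulation; lower signal means less secretion.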
TDP1 cell CPT: qHTS for Inhibitors of human tyrosyl-DNA phosphodiesterase 1 (TDP1): qHTS in cells in presence of CPT; 420,000 compounds, 12% hits; chicken DT40 Tdp1-/-;hTDP1 cells + 20 nM CPT, ATP luminescence, 48 h; Potency, µM (highest dose often 46.2 µM), inactives show top-dose activity change, negative = growth inhibition, most hits filed as inhibitors; note: potency is the fitted concentration of half-maximal effect; nearly all actives have a fitted effect of over 55% in size
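Chicken DT40 Tdp1-/- cells stably complemented with human TDP1 were seeded at 400 cells/well in medium containing 20 nM camptothecin, exposed to pin-transferred compounds, and grown at 37 °C for at least 48 hr. Viability was read as ATP luminescence.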
HT1080NT lethal: qHTS for induction of synthetic lethality in tumor cells producing 2HG: qHTS for the HT-1080-NT fibrosarcoma cell line | HT-1080-NT fibrosarcoma viability, CellTiter-Glo ATP luminescence, 48 h | Potency, µM (top dose mostly 46.1 µM), inactives show top-dose activity, negative = less viability, hits mostly cytotoxic | 360,000 compounds, 1.6% hits | AID 686970, 2013;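 note: NT is the 2HG producing partner of a matched IDH1 knockdown line; potency is the fitted concentration of half-maximal effect; 0% = DMSO-treated cells and -100% = media-only wells without cells; nearly all actives have a fitted effect of over 55% in size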
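HT-1080-NT; 750 cells/well; 5% FBS RPMI; 48 h compound, 37 degrees C; CellTiter-Glo luminescence; curve fitting and curve-class assignment.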
HT1080 IDH1KD tx: qHTS for induction of synthetic lethality in tumor cells producing 2HG: qHTS for the HT-1080-IDH1KD cell line | HT-1080 IDH1 knockdown viability, ATP luminescence, 48 h | Potency, µM (series often up to 46.1 µM), without a hit: top-dose activity, negative = toxicity, actives largely listed as cytotoxic | 360,000 compounds, 2% hits;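 note: potency is the fitted concentration of half-maximal effect; 0% = DMSO wells and -100% = cell-free medium wells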
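Cytotoxicity counter-line: IDH1KD HT-1080, 48 h, CellTiter-Glo. Curves classed by r2, magnitude and activity.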
* marks the source's active call; other numbers are inactive results; ? = inconclusive; . = no result given; [ ] = dose if it differs, or a comment. This is one part of a sample in which hits are shown more often than they occur. Unless noted, calls come from the whole dose curve; as a rule, active = well fitted curve in the direction sought with a large enough effect; inconclusive = small, poorly fitted or top-dose-only effect, or another doubt; inactive = no such curve, though single readings can be large; an effect the other way counts as inactive or inconclusive. Unless noted, % is set by controls: 0 for no effect and ±100 for the full control effect.

SMILES	12-LOX inh	DT40 TDP1 no CPT	IL-1B inflam inh	TDP1 cell CPT	HT1080NT lethal	HT1080 IDH1KD tx
CCOc1ccc(C(=O)Nc2cccc3ncccc23)cc1Cl	10%	?	8	23µM*	10%	-12%
CCCCCCSc1ccc(-c2nc3ccc(C)cn3c2NC2CCCCC2)cc1	-38%	18µM*	-20	16µM*	1%	1%
Cc1ccc(CNC(=O)CS(=O)(=O)Cc2nc(-c3ccccc3F)oc2C)cc1	-9%	?	9	-18%	0%	0%
CC1=CC(=O)C2=C(C)C[C@H](OC(=O)c3ccccc3Br)[C@@H]3[C@H](OC(=O)[C@H]3C)[C@@H]12	-90%	.	.	.	.	.
Cc1ccc(/C=C2\C(=O)Nc3ccccc32)o1	?	3.7µM*	2	1.5µM*	4%	-7%
NCCC1CCN(C(=O)Nc2ccccc2F)CC1	-14%	.	.	.	.	.
CCCC1=Nc2cc(C(=O)NCc3ccccc3Cl)ccc2Sc2ccc(Cl)cc21	45%	.	.	.	.	.
CCCC(=O)NC(=S)Nc1ccc(S(=O)(=O)Nc2ccc(OCC)cc2)cc1	?	?	8	12µM*	4.6µM*	23µM*
CCOC(=O)N1CCc2c(sc(NC(=O)Cc3ccccc3)c2C(=O)c2ccc(OC)cc2)C1	?	26µM*	-7	?	-24%	-20%
CCCCn1nc(C(=O)NCCc2ccc(S(N)(=O)=O)cc2)c2ccccc2c1=O	-26%	.	.	.	.	.
CCN(CCCNC(=O)c1cc2c(=O)[nH]c3ccc(C)cc3c2s1)Cc1ccccc1	?	4.6µM*	.	7.3µM*	.	.
COc1ccccc1NC(=O)c1ccccc1C(=O)Nc1ccccc1OC	11%	?	-67*	?	-5%	-3%
FC(F)(F)c1cnc(Sc2nnc(-c3ccncc3)n2C2CC2)c(Cl)c1	17%	.	.	.	.	.
CN(C)c1ccc(CC(=O)N2CCCCC2c2cc(C(=O)Nc3ccccc3Cl)no2)cc1 (stereo not drawn)	?	?	-11	-110%	33µM*	?
CC(C)(C)c1csc(NC(=O)c2ccccc2O)n1	?	?	-83*	-23%	?	?
CN(CC(=O)Nc1ccc(Cl)c(C(F)(F)F)c1)S(=O)(=O)c1cnc[nH]1	-10%	15µM*	12	15µM*	6%	5%
CCOC(=O)[C@@H](C)N(C(=O)OC(C)(C)C)S(=O)(=O)N(Cc1ccccc1)[C@H](C(=O)OC)C(C)C	20%	?	57	23µM*	9%	3%
O=C(COc1ccc(Cl)cc1Cl)N1CCCN(C(=O)COc2ccc(Cl)cc2Cl)CC1	?	?	-76*	?	-27%	?
O=C1NC[C@H](Cc2ccccc2)N(CC2CCN(CCC34CC5CC(CC(C5)C3)C4)CC2)C1=O	-3%	?	-73*	21µM*	-6%	-5%
CCN(C(=O)c1cccc(NC(=O)c2ccccc2)c1)C1CCCCC1	0%	?	-29	15µM*	0%	-1%
COc1cccc(N(CC(=O)Nc2ccc3c(c2)OCO3)S(=O)(=O)c2ccccc2)c1	-22%	?	?	?	-13%	-10%
COc1ccc(C)cc1NC(=O)CSc1nc2ccccc2nc1N1CCCCC1	9%	?	-14	?	-12%	-18%
Nc1ncnc2c1ncn2[C@@H]1O[C@H](COP(=O)(O)OP(=O)(O)O)[C@@H](O)[C@H]1O	-8%	-11%	.	-7%	.	.
CCOc1ccc(NC(=O)c2nc(S(=O)(=O)Cc3ccccc3)ncc2Cl)cc1	.	0.4µM*	.	0.32µM*	.	.
O=C(c1cccc([N+](=O)[O-])c1)N1CCN(c2ccc(Nc3ccccc3)nn2)CC1	3%	21µM*	.	?	.	.
SMILES	12-LOX inh	DT40 TDP1 no CPT	IL-1B inflam inh	TDP1 cell CPT	HT1080NT lethal	HT1080 IDH1KD tx
COc1ccc(CCN(C)C(=O)c2cccc3c(=O)c(C)c(-c4ccccc4)oc23)cc1OC	20%	.	.	.	.	.
OC(CBr)C[n+]1cc(Br)cc2ccccc21 (stereo not drawn)	.	8.9µM*	.	7.1µM*	.	.
Cc1ccc([C@H]2C[C@@H](O)[C@H](n3cc(C4CC4)nn3)CN2C(=O)C2CCCCC2)cc1	?	?	16	-108%	-1%	-13%
COc1cc(NC(=O)N2CCNC2=O)cc(C(=O)Nc2cccc(C(F)(F)F)c2)c1	-18%	4.1µM*	38	3.7µM*	4.6µM*	5.8µM*
CCNC(=O)c1cc(-c2ccccn2)nc2ccccc12	-4%	.	.	.	.	.
O=C(NCC1COc2ccccc2O1)c1cc(S(=O)(=O)N2CCOCC2)ccc1F (stereo not drawn)	3%	-26%	-1	-19%	-10%	-5%
Cc1cc(C)c(S(=O)(=O)NCc2ccc3c(c2)CCN3C(=O)c2ccccc2)c(C)c1	-16%	10µM*	.	15µM*	.	.
CCOc1ccc(NS(=O)(=O)c2ccc3[nH]cc(C(=O)NCc4ccccc4)c(=O)c3c2)cc1	?	?	.	-27%	.	.
Cc1cc(=O)oc2cc(OCC(=O)NCC3(N(C)C)CCCCCC3)ccc12	6%	.	.	.	.	.
O=C([C@@H]1C[C@H](F)CN1C(=O)c1cccs1)N1CCCCC1	7%	.	.	.	.	.
O=S1(=O)CC=C(CSC(=S)NC2CCS(=O)(=O)C2)C1 (stereo not drawn)	10%	?	-97*	10µM*	1%	-14%
COc1cccc(N2CCN(C(=O)COc3ccc4c(=O)c(-c5ccccc5)coc4c3)CC2)c1	2%	.	.	.	.	.
FC(F)(F)c1cccc(NC(=S)N2CCN(c3cccc(C(F)(F)F)c3)CC2)c1	4%	15µM*	-2	?	-20%	?
CC(=O)N1CCCc2cc(S(=O)(=O)NCCC3=CCCCC3)ccc21	0%	11µM*	23	10µM*	-9%	?
COC(=O)c1cnc(Nc2nc(C(N)c3ccccc3Cl)cs2)nc1C(F)(F)F (stereo not drawn)	-10%	26µM*	-6	?	?	?
COc1cc(CNC(=O)C2CCCCN2S(=O)(=O)c2ccc(F)cc2)cc(OC)c1OC (stereo not drawn)	1%	12µM*	.	?	.	.
